# PubChem BioAssay
# Where “and” joins values, the source holds several entries; their conditions need not be identical. Equal values may be shown once. Results filed as inconclusive are left out. Calls of active or inactive are those of the source.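 Rule for the calls, unless noted: active = normalized viability below 100% at a tested concentration; inactive = the rest.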
# How the values were obtained:
# [1] = growth inhibition of DIPG glioma cells, dose response, cell-based, SU-DIPG-XVII, MIPE5.0, CellTiter-Glo, qHTS (AID 1347060; cut-off not given, nearly all actives have AC50 up to about 26 µM;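 for AC50: cells exposed to compound for 48 hours before viability readout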); details: SU-DIPG-XVII viability, CellTiter-Glo ATP luminescence
# [2] = growth inhibition of DIPG glioma cells, dose response, cell-based, JHH-DIPG-1, MIPE4.0, CellTiter-Glo, qHTS (AID 1347062; cut-off not given, nearly all actives have AC50 up to about 27 µM;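 for AC50: cells exposed to compound for two days before readout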); details: JHH-DIPG-1 viability, CellTiter-Glo ATP luminescence
# [3] = growth inhibition of DIPG glioma cells, dose response, cell-based, SU-DIPG-IV, MIPE4.0, CellTiter-Glo, qHTS (AID 1347063; cut-off not given, nearly all actives have AC50 up to about 30 µM;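 note: compound exposure lasted 48 hours before the viability readout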); details: SU-DIPG-IV viability, CellTiter-Glo ATP luminescence
# [4] = growth inhibition of DIPG glioma cells, dose response, cell-based, SU-DIPG-XIII, MIPE5.0, CellTiter-Glo, qHTS (AID 1347064; cut-off not given, nearly all actives have AC50 up to about 23 µM;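 for AC50: cells exposed to compound for 48 hours before the viability read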); details: SU-DIPG-XIII viability, CellTiter-Glo ATP luminescence
# [5] = viability loss in pontine glioma line – cell-based, SU-DIPG-XXV, MIPE5.0, CellTiter-Glo, qHTS, dose response (AID 1347065; cut-off not given, nearly all actives have AC50 up to about 26 µM;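 note: cells exposed to compound for 48 hours before ATP readout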); details: CellTiter-Glo ATP luminescence
# [6] = SU-DIPG-VI glioma cell viability, MIPE4.0 library, CellTiter-Glo luminescence, qHTS (AID 1347066; cut-off not given, nearly all actives have AC50 up to about 30 µM;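 note: cells exposed to compound for 48 hours before readout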); details: CellTiter-Glo ATP luminescence
# [7] = JHH-DIPG-1 glioma cell viability, MIPE5.0 library, CellTiter-Glo luminescence, qHTS (AID 1347067; cut-off not given, nearly all actives have AC50 up to about 26 µM;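 note: cells exposed to compound for 48 hours before readout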); details: JHH-DIPG-1 glioma viability, CellTiter-Glo ATP luminescence
# [8] = SU-DIPG-XXV glioma cell viability, MIPE5.0 library, qHTS (AID 1347068; cut-off not given, nearly all actives have IC50 up to about 30 µM;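 for IC50: cells exposed to compound for 48 hours before viability readout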)
# [9] = ovarian cancer cell viability with rucaparib, profiling panel, oncology-focused library, rucaparib conditional (AID 1508598); details: patient-derived ovarian cancer cells, CellTiter-Glo viability, 144 h, stronger effect = lower value
# [10] = sensitizers of A549 cells to miR-34 induction, primary screen, imaging, A549 dox-inducible miR-34, nuclei and caspase counts (AID 1347080;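 active = compounds whose cell count with miR-34 switched on is under 0.7 times the count with it off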); details: A549 miR-34 inducible, Hoechst nuclei count, 48 h
# [11] = survival rescue of mitochondrial mutant cells in low glucose, primary screen, MELAS cybrids, Rieske KO mouse fibroblasts, CellTiter-Glo (AID 1508586;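 active = mean z-score across replicates of 1.96 or higher in either the MELAS or the Rieske mutant cell line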;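 note: z relative to plate mean and SD of compound and empty wells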)
# [12] = modifiers of HSF1 nuclear foci, imaging, Selleck Cancer Library (AID 1347162; in the data active = plate-normalised HSF1 focus index below about 0.46); details: human cells, at 10 µM; SSMD: measured here: HSF1 foci SSMD mean; cell count: measured here: cell number; plate-normalised HSF1 focus index: stronger effect = lower value
# [13] = at 0.000305 µM, OCI-C5x cells, with rucaparib 10 µM, 100% = cells with rucaparib alone
# [14] = at 0.000305 µM, OCI-C5x cells, without rucaparib
# [15] = at 0.000305 µM, OCI-P5x cells, with rucaparib 20 µM, 100% = cells with rucaparib alone
# [16] = at 0.000305 µM, OCI-P5x cells, without rucaparib
# [17] = at 0.00122 µM, OCI-C5x cells, with rucaparib 10 µM, 100% = cells with rucaparib alone
# [18] = at 0.00122 µM, OCI-C5x cells, without rucaparib
# [19] = at 0.00122 µM, OCI-P5x cells, with rucaparib 20 µM, 100% = cells with rucaparib alone
# [20] = at 0.00122 µM, OCI-P5x cells, without rucaparib
# [21] = at 0.00488 µM, OCI-C5x cells, with rucaparib 10 µM, 100% = cells with rucaparib alone
# [22] = at 0.00488 µM, OCI-C5x cells, without rucaparib
# [23] = at 0.00488 µM, OCI-P5x cells, with rucaparib 20 µM, 100% = cells with rucaparib alone
# [24] = at 0.00488 µM, OCI-P5x cells, without rucaparib
# [25] = at 0.0195 µM, OCI-C5x cells, with rucaparib 10 µM, 100% = cells with rucaparib alone
# [26] = at 0.0195 µM, OCI-C5x cells, without rucaparib
# [27] = at 0.0195 µM, OCI-P5x cells, with rucaparib 20 µM, 100% = cells with rucaparib alone
# [28] = at 0.0195 µM, OCI-P5x cells, without rucaparib
# [29] = at 0.0781 µM, OCI-C5x cells, with rucaparib 10 µM, 100% = cells with rucaparib alone
# [30] = at 0.0781 µM, OCI-C5x cells, without rucaparib
# [31] = at 0.0781 µM, OCI-P5x cells, with rucaparib 20 µM, 100% = cells with rucaparib alone
# [32] = at 0.0781 µM, OCI-P5x cells, without rucaparib
# [33] = at 0.313 µM, OCI-C5x cells, with rucaparib 10 µM, 100% = cells with rucaparib alone
# [34] = at 0.313 µM, OCI-C5x cells, without rucaparib
# [35] = at 0.313 µM, OCI-P5x cells, with rucaparib 20 µM, 100% = cells with rucaparib alone
# [36] = at 0.313 µM, OCI-P5x cells, without rucaparib
# [37] = at 1.25 µM, OCI-C5x cells, with rucaparib 10 µM, 100% = cells with rucaparib alone
# [38] = at 1.25 µM, OCI-C5x cells, without rucaparib
# [39] = at 1.25 µM, OCI-P5x cells, with rucaparib 20 µM, 100% = cells with rucaparib alone
# [40] = at 1.25 µM, OCI-P5x cells, without rucaparib
# [41] = at 5 µM, OCI-C5x cells, with rucaparib 10 µM, 100% = cells with rucaparib alone
# [42] = at 5 µM, OCI-C5x cells, without rucaparib
# [43] = at 5 µM, OCI-P5x cells, with rucaparib 20 µM, 100% = cells with rucaparib alone
# [44] = at 5 µM, OCI-P5x cells, without rucaparib
structure (smiles),measurement,setting,value
CN1CCCN(C(=O)c2cccc(-c3ccc(/C=C4/C(=O)Nc5ccc(Cl)cc54)o3)c2)CC1,AC50,[1],8.33 µM (active)
same,AC50,[2],20.9 µM (active)
same,AC50,[3],9.35 µM (active)
same,AC50,[4],7.42 µM (active)
same,AC50,[5],10.5 µM (active)
same,AC50,[6],10.5 µM (active)
same,AC50,[7],2.35 µM (active)
same,IC50,[8],29.5 µM (active)
same,viability,[9]; [13],101% (inactive)
same,viability,[9]; [14],96.5% (active)
same,viability,[9]; [15],105% (inactive)
same,viability,[9]; [16],105% (inactive)
same,viability,[9]; [17],103% (inactive)
same,viability,[9]; [18],102% (inactive)
same,viability,[9]; [19],107% (inactive)
same,viability,[9]; [20],103% (inactive)
same,viability,[9]; [21],99.3% (active)
same,viability,[9]; [22],104% (inactive)
same,viability,[9]; [23],106% (inactive)
same,viability,[9]; [24],106% (inactive)
same,viability,[9]; [25],90.6% (active)
same,viability,[9]; [26],99.3% (active)
same,viability,[9]; [27],97.1% (active)
same,viability,[9]; [28],103% (inactive)
same,viability,[9]; [29],108% (inactive)
same,viability,[9]; [30],107% (inactive)
same,viability,[9]; [31],109% (inactive)
same,viability,[9]; [32],102% (inactive)
same,viability,[9]; [33],105% (inactive)
same,viability,[9]; [34],111% (inactive)
same,viability,[9]; [35],100% (active)
same,viability,[9]; [36],94.8% (active)
same,viability,[9]; [37],98% (active)
same,viability,[9]; [38],96.2% (active)
same,viability,[9]; [39],95.1% (active)
same,viability,[9]; [40],93.4% (active)
same,viability,[9]; [41],2.49% (active)
same,viability,[9]; [42],2.79% (active)
same,viability,[9]; [43],1.66% (active)
same,viability,[9]; [44],1.82% (active)
O=C(O)c1ccccc1C(=O)Nc1ccc(-c2ccccc2)cc1,outcome,[1],inactive
same,outcome,[2],inactive
same,outcome,[3],inactive
same,outcome,[4],inactive
same,outcome,[5],inactive
same,outcome,[7],inactive
same,outcome,[8],inactive
CC(C)=CC[C@@H](O)C1=CC(=O)c2c(O)ccc(O)c2C1=O,AC50,[1],20.9 µM (active)
same,AC50,[2],0.526 µM (active)
same,AC50,[3],2.96 µM (active)
same,AC50,[4],11.8 µM (active)
same,AC50,[5],10.5 µM (active)
same,AC50,[6],2.96 µM (active)
same,fold change,"[10]; stronger effect = lower value, cell number ratio, induced over uninduced",1.09 (inactive) and 1.03 (inactive)
same,fold change,[10]; measured here: relative caspase fold change +Dox/-Dox,1.1 and 1.06
same,cell count,"[10]; measured here: total cells with miR-34 induction, stronger effect = lower value",2290 and 4460
same,cell count,[10]; measured here: total cells without miR-34 induction,2110 and 4340
same,z-score,"[11]; MELAS cybrid survival, CellTiter-Glo 48 h, stronger effect = higher value",-1.24 (inactive)
same,z-score,"[11]; Rieske KO mouse fibroblast survival, CellTiter-Glo 72 h",1.65
C=CC(=O)Nc1cc2c(Nc3ccc(F)c(Cl)c3)ncnc2cc1C#CC(C)(C)N1CCN(C)CC1,AC50,[1],2.95 µM (active)
same,AC50,[2],5.26 µM (active)
same,AC50,[3],1.87 µM (active)
same,AC50,[4],4.68 µM (active)
same,AC50,[5],5.9 µM (active)
same,AC50,[6],5.9 µM (active)
same,AC50,[7],4.17 µM (active)
same,IC50,[8],7.42 µM (active)
CC[C@@H]1C(=O)N(C)c2cnc(Nc3ccc(C(=O)NC4CCC(N5CCN(CC6CC6)CC5)CC4)cc3OC)nc2N1C(C)C (stereo not given in full),AC50,[1],0.0742 µM (active)
same,AC50,[2],6.62 µM (active)
same,AC50,[3],2.35 µM (active)
same,AC50,[4],5.9 µM (active)
same,AC50,[5],0.0525 µM (active)
same,AC50,[6],20.9 µM (active)
same,AC50,[7],4.17 µM (active)
same,IC50,[8],6.61 µM (active)
same,SSMD,[12],4.31
same,cell count,[12],7310
same,plate-normalised HSF1 focus index,[12],1.16 (inactive)
same,viability,[9]; [13],101% (inactive)
same,viability,[9]; [14],104% (inactive)
same,viability,[9]; [15],97.4% (active)
same,viability,[9]; [16],102% (inactive)
same,viability,[9]; [17],107% (inactive)
same,viability,[9]; [18],102% (inactive)
same,viability,[9]; [19],100% (inactive)
same,viability,[9]; [20],95.9% (active)
same,viability,[9]; [21],89.2% (active)
same,viability,[9]; [22],87.7% (active)
same,viability,[9]; [23],84.5% (active)
same,viability,[9]; [24],26.8% (active)
same,viability,[9]; [25],51.8% (active)
same,viability,[9]; [26],43.7% (active)
same,viability,[9]; [27],64.2% (active)
same,viability,[9]; [28],18.3% (active)
same,viability,[9]; [29],49.3% (active)
same,viability,[9]; [30],32.9% (active)
same,viability,[9]; [31],67.2% (active)
same,viability,[9]; [32],20.5% (active)
same,viability,[9]; [33],41.4% (active)
same,viability,[9]; [34],36.3% (active)
same,viability,[9]; [35],70.1% (active)
same,viability,[9]; [36],17.3% (active)
same,viability,[9]; [37],26.6% (active)
same,viability,[9]; [38],25.2% (active)
same,viability,[9]; [39],9.33% (active)
same,viability,[9]; [40],13.8% (active)
same,viability,[9]; [41],4.03% (active)
same,viability,[9]; [42],21.5% (active)
same,viability,[9]; [43],1.64% (active)
same,viability,[9]; [44],12.5% (active)
